Screens from PubChem.
IL1B secr inh – inhibitors of inflammasome signaling (IL-1 beta secretion). THP-1 LPS/ATP IL-1B secretion, AlphaLISA, 16 h; stronger effect = lower value. activity change, % at 57.5 µM. actives 4.7% (n = 360,000). AID 743279; in the data active = activity change below about -50%; inconclusive = mostly about -30% to -49%; note: % is set by controls: 0 for no effect and ±100 for the full control effect
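Secreted IL-1B measured by AlphaLISA bead assay after 16 h compound exposure of THP-1 cells; compounds (final up to 57.5 uM) added 1 h before LPS (250 ng/mL) and ATP (1.25 mM) stimulation; lower signal means less secretion.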
ATXN2 expr inh – inhibitors of ATXN2 expression; HEK-293 ATXN2-luciferase reporter, luminescence, 24 h; Potency, µM (top dose mostly 57 µM), without a hit: at the top dose activity change, negative = inhibition, actives largely listed as inhibitors; actives 0.72% (n = 360,000); AID 1745845; note: potency is the fitted concentration of half-maximal effect; % is set by controls: 0 for no effect and ±100 for the full control effect; nearly all actives have a fitted effect of over 55% in size
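ATXN2-luciferase reporter cells (luciferase flanked by upstream and downstream ATXN2 gene portions) were treated 24 h at 37 °C with compounds at up to 57 uM. SteadyGlo luminescence gave expression; GF-AFC fluorescence gave viability.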
USP2a block – blocks human ubiquitin-specific protease USP2a. USP2 core, Ub-CHOP2 coupled fluorogenic reporter, 485/531. actives 0.01% (n = 330,000). Potency, µM (top dose mostly 38.3 µM), for the others: top-dose activity change, negative = inhibition, hits mostly inhibitors. O75604;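 note: potency is the fitted concentration of half-maximal effect; plate controls were DMSO wells for no effect and full inhibition by NEM control for full effect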
Target sequence (O75604 whole entry, looked up): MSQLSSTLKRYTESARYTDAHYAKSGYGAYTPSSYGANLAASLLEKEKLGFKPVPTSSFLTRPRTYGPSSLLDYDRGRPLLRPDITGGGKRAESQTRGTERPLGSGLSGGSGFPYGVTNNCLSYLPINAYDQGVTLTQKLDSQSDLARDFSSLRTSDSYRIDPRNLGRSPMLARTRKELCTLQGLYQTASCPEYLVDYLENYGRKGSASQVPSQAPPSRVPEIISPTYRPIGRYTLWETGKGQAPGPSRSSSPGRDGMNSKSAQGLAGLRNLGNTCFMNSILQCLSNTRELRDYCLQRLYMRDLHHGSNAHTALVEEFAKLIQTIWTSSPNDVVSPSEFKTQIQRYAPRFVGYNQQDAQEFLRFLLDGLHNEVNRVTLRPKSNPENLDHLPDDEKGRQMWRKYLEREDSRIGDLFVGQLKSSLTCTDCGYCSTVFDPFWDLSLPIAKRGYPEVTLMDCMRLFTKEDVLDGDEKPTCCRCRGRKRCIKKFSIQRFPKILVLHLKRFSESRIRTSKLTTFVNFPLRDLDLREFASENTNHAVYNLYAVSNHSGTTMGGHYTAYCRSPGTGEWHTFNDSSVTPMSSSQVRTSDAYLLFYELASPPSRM
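Deubiquitinase activity read as fluorescence (485/531 nm) after Ub-CHOP2 cleavage activates the enterokinase reporter on its substrate; USP2 core 10nM, Ub-CHOP2 and substrate 25nM each, 30min compound preincubation then 60min RT; data normalized to NEM, curves fitted.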
USP1-UAF1 inh – inhibitors of human USP1/UAF1 deubiquitinase; O94782; recombinant USP1/UAF1, Ub-Rhodamine cleavage fluorescence; Potency, µM (titrated, usually from 57.1 µM), for inactives: at the top dose activity change, negative = inhibition, hits mostly inhibitors; actives 0.23% (n = 390,000); note: potency is the fitted concentration of half-maximal effect; % is set by controls: 0 for no effect and ±100 for the full control effect; nearly all actives have a fitted effect of over 60% in size
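USP1/UAF1 complex at 1 nM was preincubated with compound for 15 min at room temperature, then Ub-Rho substrate (150nM final) was added. Fluorescence (480/540 nm) was read kinetically, 6 reads every 60 seconds.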
S2 tox – reduces viability in counter-screen for ATXN expression inhibitors; S2 cells (HEK-293 line with an ATXN2-luciferase reporter) viability, CellTiter-Fluor protease fluorescence, 24 h; Potency, µM (highest dose often 56.7 µM), hits mostly cytotoxic; actives 0.49% (n = 400,000); note: potency is the fitted concentration of half-maximal effect; nearly all actives have a fitted effect of over 40% in size
* = called active by the depositor; i = inactive; ? = inconclusive; . = not tested or not shown; [ ] = remark or other dose. Hits are enriched below; roughly 4.8% of the tested compounds scored in any of these assays. Unless noted, calls come from the whole dose curve; as a rule, active = well fitted curve in the direction sought with a large enough effect; inconclusive = small, poorly fitted or top-dose-only effect, or another doubt; inactive = no such curve, though single readings can be large; an effect the other way counts as inactive or inconclusive.

SMILES | IL1B secr inh | ATXN2 expr inh | USP2a block | USP1-UAF1 inh | S2 tox
COc1ccc(C(=O)O/N=C(\N)c2ccc(OC)c(OC)c2)c(OC)c1 | -54* | . | -9% | -20% | i
CCOC(=O)c1c(CSC(=N)N)n(-c2ccc(C)cc2)c2cc(Br)c(OC(C)=O)cc12 | -76* | ? | 0% | -18% | 25µM*
COC(=O)[C@@]1(Cc2ccc(F)cc2)[C@H]2c3cc(C(=O)N(C)C)n(Cc4ccc(C)c(F)c4F)c3C[C@H]2CN1C(=O)c1ccccc1 | -75* | ? | . | . | ?
COc1ccc(Nc2ccc3cc(S(=O)(=O)N4CCCC4)ccc3n2)cc1Cl | . | -37% | . | -22% | i
CC(=O)Nc1cc(C(=O)N2CCN(c3ccccc3)CC2C)cc2ncn(CCc3ccccn3)c12 (stereo not drawn) | . | . | . | . | i
C#CCN(Cc1nc(N2CCOCC2)c2ccc(Cl)cc2n1)Cc1ccco1 | . | . | . | . | i
CC(=O)Nc1cc(OC(C)=O)c2nonc2c1OC(C)=O | 5 | ? | -1% | 4µM* | .
C[C@@H](C(=O)Nc1ccc2ccccc2c1)[C@H]1C[C@]1(C)[C@H](NC(=O)c1cnccn1)c1ccccc1 | -52* | -10% | -2% | ? | ?
c1ccc2c(c1)CSc1ccccc1N2 | -65* | 9% | . | 6% | i
COC(=O)COc1ccc(S(=O)(=O)N2CCCCC2)cc1[N+](=O)[O-] | -17 | 1% | 0% | -22% | ?
CC(NC(CCc1ccccc1)C(=O)O)C(=O)N1C(=O)N(C)CC1C(=O)O (stereo not drawn) | . | 12% | . | . | i
COC(=O)c1ccccc1NC(=O)CN(c1ccc(C)cc1)S(C)(=O)=O | 15 | -5% | -1% | -9% | i
C[C@H](CO)N1C[C@H](C)[C@@H](CN(C)C(=O)NC2CCCCC2)Oc2ccc(NS(=O)(=O)c3ccc(F)cc3)cc2C1=O | -7 | -1% | 4% | ? | ?
CCc1ccc(C2=NN(c3ccc(S(N)(=O)=O)cc3)C(c3ccc(F)cc3)C2)cc1 (stereo not drawn) | -87* | ? | -6% | -25% | ?
CC(=O)c1sc(NC(=O)C2CC(=O)N(Cc3ccco3)C2)nc1-c1ccccc1 (stereo not drawn) | -95* | -13% | 1% | -2% | i
Cc1ccc(C(c2nnnn2CCc2ccccc2)N2CCC(C)CC2)cc1 (stereo not drawn) | -64* | -16% | -11% | -11% | i
COC(=O)c1ccccc1NC(=O)c1cc2nc(-c3ccc(OC)cc3)cc(C(F)(F)F)n2n1 | . | 11% | . | -9% | i
Cc1cc(C)n2nc(CNC(=O)c3c(F)cccc3F)nc2n1 | . | . | . | 13% | .
CCN1C(=O)C(=O)N(CC(=O)NC(C)CCc2ccccc2)C1=O (stereo not drawn) | -1 | -1% | 2% | -20% | i
CC(=O)Nc1ccc(NC(=O)C(NC(=O)C2CCC(C)CC2)C(C)C)cc1 (stereo not drawn) | . | 3% | . | -4% | i
CC(C)Cn1c(N2CCN(CC(=O)Nc3ccc(Cl)cc3)CC2)nc2ccccc21 | -85* | -29% | 2% | -15% | i
CCN(CC)CCNC(=O)c1ccc2c(=O)n3nc(Nc4ccccc4OC)sc3nc2c1 | . | 16µM* | . | -31% | ?
CC(C)c1ccccc1-n1c(SCc2cc(=O)oc3ccc4ccccc4c23)nnc1-c1cccnc1 | -51* | ? | -22% | -15% | ?
O=C(NCc1ccccc1F)c1ccc2c(c1)OCO2 | -16 | 11% | 0% | -9% | i
COc1ccccc1Cc1c(-c2ccc(C)cc2)nc2ccc(Cl)cn12 | -102* | 45% | . | . | ?
SMILES | IL1B secr inh | ATXN2 expr inh | USP2a block | USP1-UAF1 inh | S2 tox
Cc1cc(O)c(C(C)C)cc1N=Cc1ccc(N(C)C)cc1 | -8 | ? | . | 32µM* | i
C=C1C(=O)[C@@]23C(CC[C@@H]1[C@H]2O)[C@@]12CO[C@]3(O)[C@@H](O)[C@@H]1C(C)(C)CC[C@@H]2O (stereo partly drawn) | . | 9.7µM* | . | . | .
CC1CC(C)C(=O)C(C(CC2CC(=O)NC(=O)C2)OC(=O)CC(=O)c2ccccc2)C1 (stereo not drawn) | 3 | 3.5µM* | . | -23% | ?
COCCCN(C(=O)c1ccco1)c1nc(-c2ccc(OC)cc2)cs1 | -16 | -1% | 2% | ? | i
Cc1ccc(N2C(=O)c3cccc4c(C(=O)O)ccc(c34)C2=O)cc1 | . | . | 1% | . | .
O=[N+]([O-])c1ccc(N=Nc2ncc[nH]2)cc1 | -110* | . | 0% | 7% | 1.3µM*
COc1ccc(N2C(=O)CC(N3CCN(S(=O)(=O)c4cc(C)ccc4C)CC3)C2=O)cc1 (stereo not drawn) | 28 | 16% | -1% | -29% | ?
CCC(CN)CC(C)CCNCC(O)CNCC(C)CC(CC)CN (stereo not drawn) | . | . | . | . | i
Cc1ccc(C(=O)N/C(=C\c2ccc(-c3cccc([N+](=O)[O-])c3)o2)C(=O)NCCCN(C)C)cc1 | -68* | ? | -2% | -24% | ?
NC(=O)c1cc[n+](CC2=C(C(=O)O)N3C(=O)[C@@H](NC(=O)C(c4ccccc4)S(=O)(=O)[O-])[C@H]3SC2)cc1 (stereo partly drawn) | 20 | 2% | 0% | 35µM* | i
Cc1cc(Nc2ccccc2Cl)nc(-c2ccccc2O)n1 | -70* | -3% | -20% | -29% | i
CC(C)(C)c1ccc(C(=O)NCC2CCCN2S(=O)(=O)c2ccccc2)cc1 (stereo not drawn) | -57* | 6% | 0% | -18% | i
CCOC(=O)c1c(NC(=O)c2ccc(S(=O)(=O)N(CC(C)C)CC(C)C)cc2)sc2c1CCN(C(=O)OCC)C2 | . | 6% | . | -28% | i
CN(C)c1ccc(CN(Cc2ccco2)C(=O)c2ccc(F)cc2)cc1 | . | . | . | -24% | .
COc1ccc(OC)c(-c2cc(Cl)c3c(c2)CC(CNC(=O)c2cnn4cccnc24)O3)c1 (stereo not drawn) | . | . | . | . | i
COc1ccc(Cn2ccnc2)cc1Br | -6 | -3% | . | -10% | i
Cc1nn(-c2nnc(NC3CCCCC3)nn2)c(C)c1Br | -75* | 114% | -1% | -6% | i
CCOC(=O)C1CCCN(C(=O)c2cnn(-c3ncc4c(n3)-c3ccccc3CCC4)c2C2CC2)C1 (stereo not drawn) | . | . | . | . | i
NC(=O)C1CCCN(C(=O)c2cccc(NC(=O)c3cccs3)c2)C1 (stereo not drawn) | -16 | 6% | -1% | -6% | i
COc1ccc(CN2CCC3(CC2)c2ccccc2[C@@H](NC(=O)c2ccsc2)[C@@H]3OC)cc1O | . | . | . | . | i
